ELG1 DNA repair: qHTS screen for small molecules that inhibit ELG1-dependent DNA repair in human embryonic kidney (HEK293T) cells expressing luciferase-tagged ELG1 | HEK293T ELG1-luciferase reporter, luminescence, 16 h; DNA damage induced by 5-fluorouridine | Potency, µM (titrated, usually from 46.1 µM), actives largely listed as inhibitors | hit rate 2.3% among 330,000; further: nearly all actives have a fitted effect of over 55% in size
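In this reporter screen, reduction of luminescence relative to DMSO vehicle indicated activity. Compounds and 5-fluorouridine were added together to 2,000 cells per well, incubated for 16 hr at 37 °C, then developed with ONE-Glo.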
TDP1 inh: qHTS Assay for Inhibitors of Tyrosyl-DNA Phosphodiesterase (TDP1). Potency, µM (highest dose often 130 µM), most hits filed as inhibitors. recombinant TDP1, AlphaScreen DNA substrate cleavage. hit rate 0.28% among 350,000; further: nearly all actives have a fitted effect of over 40% in size
Target sequence (Q9NUW8 whole entry, looked up): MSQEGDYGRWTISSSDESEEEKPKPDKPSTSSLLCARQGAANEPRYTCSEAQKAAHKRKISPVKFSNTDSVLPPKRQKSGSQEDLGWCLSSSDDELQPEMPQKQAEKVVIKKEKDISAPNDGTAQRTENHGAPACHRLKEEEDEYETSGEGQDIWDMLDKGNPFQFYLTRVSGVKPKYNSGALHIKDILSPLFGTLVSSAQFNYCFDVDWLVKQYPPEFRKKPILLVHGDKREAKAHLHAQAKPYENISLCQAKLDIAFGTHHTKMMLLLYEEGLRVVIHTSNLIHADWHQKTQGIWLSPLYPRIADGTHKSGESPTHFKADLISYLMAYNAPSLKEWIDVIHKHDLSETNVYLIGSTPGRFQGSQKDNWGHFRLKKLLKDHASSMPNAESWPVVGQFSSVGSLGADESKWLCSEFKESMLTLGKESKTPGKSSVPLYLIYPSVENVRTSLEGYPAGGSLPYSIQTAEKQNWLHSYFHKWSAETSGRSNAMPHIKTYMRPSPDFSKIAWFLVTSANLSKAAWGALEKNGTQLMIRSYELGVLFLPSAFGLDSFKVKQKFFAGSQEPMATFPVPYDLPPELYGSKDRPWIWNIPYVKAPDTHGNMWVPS
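Compounds were preincubated with Tdp1 (1 nM final) for 15 min at room temperature before substrate (15 nM final) started a 5 min reaction; beads (10 ug/ml final) were then added for 10 min before AlphaScreen detection.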
Giardia killer: Small Molecules that selectively kill Giardia lamblia: qHTS; Giardia lamblia trophozoite viability; activity change, % at 7.66 µM, hits read low; hit rate 0.15% among 340,000; in the data active means activity change below about -80%; inconclusive means between about -30% and that limit;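 further: parasites exposed to compound for two days anaerobically before the ATP read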
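Anaerobic 48 hrs incubation at 37 deg C of 100 trophozoites/well with test compounds; ATPLite 1-Step luminescence, 15-30 min RT, reports cellular ATP as viability.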
DT40 TDP1 CPT: qHTS for Inhibitors of human tyrosyl-DNA phosphodiesterase 1 (TDP1): qHTS in cells in presence of CPT. chicken DT40 Tdp1-/-;hTDP1 cells + 20 nM CPT, ATP luminescence, 48 h. Potency, µM (doses to about 46.2 µM), usual class: inhibitors. hit rate 12% among 420,000. AID 686979, 2013; further: nearly all actives have a fitted effect of over 55% in size
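Cell growth measured by CellTiter-Glo luminescence after a minimum 48 h, 37 C compound exposure with 20 nM CPT in Tdp1-knockout DT40 cells stably expressing hTDP1, seeded 400/well; qHTS titration format.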
IL1B secr inh: qHTS for Inhibitors of Inflammasome Signaling: IL-1-beta AlphaLISA Primary Screen. THP-1 LPS/ATP IL-1B secretion, AlphaLISA, 16 h; stronger effect = lower value. activity change, % at 57.5 µM. hit rate 4.7% among 360,000; in the data active means activity change below about -50%; inconclusive means mostly about -30% to -49%
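Secreted IL-1B measured by AlphaLISA bead assay after 16 h compound exposure of THP-1 cells; compounds (final up to 57.5 uM) added 1 h before LPS (250 ng/mL) and ATP (1.25 mM) stimulation; lower signal means less secretion.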
DT40 TDP1 no CPT: qHTS for Inhibitors of human tyrosyl-DNA phosphodiesterase 1 (TDP1): qHTS in cells in absence of CPT; DT40 Tdp1-/- hTDP1 cells, no CPT, ATP luminescence, 48 h; Potency, µM (highest dose often 46.2 µM), most hits filed as inhibitors; hit rate 15% among 420,000; AID 686978, 2013; further: nearly all actives have a fitted effect of over 55% in size
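Growth kinetics read by CellTiter-Glo luminescence after ≥48 hr at 37 °C. Cells: DT40 Tdp1-/- stably carrying human TDP1, 400 per well, compound exposure in the absence of CPT (DMSO vehicle).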
A number is an active result; [ ] = dose if it differs, or a comment. This is a sample that favours compounds with a hit; in the whole collection about 19% have one here. Unless noted, the call rests on the fitted dose curve; in most records, active means well fitted curve in the direction sought with a large enough effect; inconclusive means small, poorly fitted or top-dose-only effect, or another doubt; inactive means no such curve, though single readings can be large; an effect the other way counts as inactive or inconclusive.

What do the screens show for `CCCc1nccn1S(=O)(=O)c1cc(Br)ccc1OC`?
TDP1 inh: inactive; DT40 TDP1 CPT: inactive; DT40 TDP1 no CPT: inactive

What do the screens show for `Cc1cc(=O)oc2cc(OCC(=O)NCCc3ccccc3)ccc12`?
ELG1 DNA repair: inactive; Giardia killer: inactive; DT40 TDP1 CPT: inactive; IL1B secr inh: inactive; DT40 TDP1 no CPT: inactive

How did Cc1cn(CC(=O)c2ccccc2)c2ccccc12 do in these assays?
ELG1 DNA repair: inactive; TDP1 inh: inactive; Giardia killer: inactive; DT40 TDP1 CPT: inactive; IL1B secr inh: inactive; DT40 TDP1 no CPT: inactive

Results for COc1ccc2[nH]cc(CCNc3nc(-c4ccccc4CN(C)C)nc4ccccc34)c2c1 ?
TDP1 inh: inactive; DT40 TDP1 CPT: 21µM; DT40 TDP1 no CPT: 21µM

How did O=C(CCC1N=C2c3ccccc3N=C(SCc3cccc(Cl)c3)N2C1=O)NCCc1ccccc1 (stereo not given) do in these assays?
TDP1 inh: inactive; DT40 TDP1 CPT: inconclusive; DT40 TDP1 no CPT: inconclusive

What do the screens show for `CN1C(=O)C(c2ccccc2[N+](=O)[O-])C(=O)c2ccccc21` (stereo not given)?
ELG1 DNA repair: inconclusive; Giardia killer: inactive; DT40 TDP1 CPT: inactive; IL1B secr inh: inactive; DT40 TDP1 no CPT: inactive

Results for N#CCC(=O)N/N=C/c1cn(Cc2cccc3ccccc23)c2ccccc12 ?
ELG1 DNA repair: inactive; TDP1 inh: inactive; Giardia killer: inactive; DT40 TDP1 CPT: 5.17µM; IL1B secr inh: inactive; DT40 TDP1 no CPT: 3.66µM

What do the screens show for `COc1ccc(-c2nc3ccc(NC(C)=O)cc3c(=O)n2Cc2cccc(Cl)c2)cc1COc1ccc(NC(C)=O)cc1`?
TDP1 inh: inactive; Giardia killer: inactive; DT40 TDP1 CPT: 11µM; DT40 TDP1 no CPT: 13µM

What do the screens show for `COc1ccc(OCc2ccc(C(=O)O)cc2)cc1`?
ELG1 DNA repair: inactive; TDP1 inh: inactive; Giardia killer: inactive; DT40 TDP1 CPT: inactive; IL1B secr inh: inactive; DT40 TDP1 no CPT: inactive

What do the screens show for `CCc1ccccc1N(CC(=O)NC1CCCCC1)C(=O)CNC(=O)c1ccco1`?
ELG1 DNA repair: inactive; TDP1 inh: inactive; Giardia killer: inactive; DT40 TDP1 CPT: inactive; IL1B secr inh: inactive; DT40 TDP1 no CPT: inactive

What do the screens show for `O=C1/C(=C/c2cccs2)SC(=S)N1CCC(=O)N1CCCCC1CCO` (stereo not given)?
ELG1 DNA repair: inconclusive; TDP1 inh: inactive; Giardia killer: inactive; DT40 TDP1 CPT: inconclusive; IL1B secr inh: -56; DT40 TDP1 no CPT: inconclusive

How did CC(C)COC(=O)c1ccc(N)cc1 do in these assays?
TDP1 inh: inactive; DT40 TDP1 CPT: inactive; DT40 TDP1 no CPT: inactive

How did COc1cc2ncc(C(=O)c3ccccc3)c(N3CCN(Cc4ccccc4)CC3)c2cc1OC do in these assays?
ELG1 DNA repair: inconclusive; Giardia killer: inactive; DT40 TDP1 CPT: inconclusive; IL1B secr inh: -77; DT40 TDP1 no CPT: 18µM

How did COCCNc1ncnc2ccc(-c3c(C)noc3C)cc12 do in these assays?
DT40 TDP1 CPT: 12µM; DT40 TDP1 no CPT: inconclusive

What do the screens show for `COc1ccc(/C=N\NC(=O)c2ccccc2Br)cc1COc1ccc(F)cc1`?
ELG1 DNA repair: inactive; TDP1 inh: inactive; Giardia killer: inactive; DT40 TDP1 CPT: inconclusive; IL1B secr inh: inactive; DT40 TDP1 no CPT: 18.4µM
